In paper PMC7862700, “An all-to-all approach to the identification of sequence-specific readers for epigenetic DNA modifications on cytosine”:

Tests used:
Assay in all cases: DAPPL (digital affinity profiling via proximity ligation, sequencing); 10 mM Tris-HCl pH 7.5, 50 mM NaCl, 1 mM DTT, 4% glycerol, room temperature, 30 min; GST-TFs on glutathione beads, 16-mer random dsDNA library, 0.1% formaldehyde crosslink after washing; high values mean tight binding
Conditions in all cases: protein: recombinant; tags: N-terminal GST; dsDNA, one strand shown
FLI1 = target: T1, FLI1 (Homo sapiens, UniProt Q01543 1-452)
T1 sequence: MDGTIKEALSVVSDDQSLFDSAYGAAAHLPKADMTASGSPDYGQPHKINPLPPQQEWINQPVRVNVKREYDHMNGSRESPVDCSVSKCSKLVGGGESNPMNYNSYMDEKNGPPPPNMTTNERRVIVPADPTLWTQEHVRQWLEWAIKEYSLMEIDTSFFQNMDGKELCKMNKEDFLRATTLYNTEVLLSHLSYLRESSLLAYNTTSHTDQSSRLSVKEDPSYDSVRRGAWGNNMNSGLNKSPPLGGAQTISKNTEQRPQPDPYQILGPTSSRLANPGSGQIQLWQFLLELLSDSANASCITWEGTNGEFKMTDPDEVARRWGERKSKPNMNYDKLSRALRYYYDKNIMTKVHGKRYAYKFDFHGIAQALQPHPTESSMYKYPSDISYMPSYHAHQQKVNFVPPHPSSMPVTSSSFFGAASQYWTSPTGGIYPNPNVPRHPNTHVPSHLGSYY
Method in brief: (§1)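 Sequencing on an Illumina NextSeq500 followed washing, crosslinking with 0.1% formaldehyde, proximity ligation (BsaI/T4 ligase, 1 h, 37 °C) and PCR amplification of pools that had been incubated for 30 min at room temperature with 200 nmole of a random double-stranded 16-mer DNA library in Tris/NaCl/DTT/glycerol buffer. Each pool held DNA-barcoded human transcription factors, expressed in yeast as GST fusions and captured on glutathione beads, plus a tag-only sample. Binding signal is a hexamer's read frequency for a factor divided by its frequency in the tag-only sample.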

ELK1 = target: T2, ELK1 (Homo sapiens, UniProt P19419 1-428)
T2 sequence: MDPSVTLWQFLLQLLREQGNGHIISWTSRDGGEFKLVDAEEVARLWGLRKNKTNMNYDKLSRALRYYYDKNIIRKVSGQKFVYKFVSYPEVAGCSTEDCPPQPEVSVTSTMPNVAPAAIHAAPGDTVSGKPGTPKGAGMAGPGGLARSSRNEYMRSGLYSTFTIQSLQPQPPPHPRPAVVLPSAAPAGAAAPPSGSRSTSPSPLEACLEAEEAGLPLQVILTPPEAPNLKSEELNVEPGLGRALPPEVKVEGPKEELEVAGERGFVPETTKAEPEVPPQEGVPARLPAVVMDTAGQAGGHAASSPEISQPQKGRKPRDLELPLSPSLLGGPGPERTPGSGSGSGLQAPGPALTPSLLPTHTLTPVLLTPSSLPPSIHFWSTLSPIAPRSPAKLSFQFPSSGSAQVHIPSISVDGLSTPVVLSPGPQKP
Method in brief: as §1

GABPA = target: T3, GABPA (Homo sapiens, UniProt Q06546 1-454)
T3 sequence: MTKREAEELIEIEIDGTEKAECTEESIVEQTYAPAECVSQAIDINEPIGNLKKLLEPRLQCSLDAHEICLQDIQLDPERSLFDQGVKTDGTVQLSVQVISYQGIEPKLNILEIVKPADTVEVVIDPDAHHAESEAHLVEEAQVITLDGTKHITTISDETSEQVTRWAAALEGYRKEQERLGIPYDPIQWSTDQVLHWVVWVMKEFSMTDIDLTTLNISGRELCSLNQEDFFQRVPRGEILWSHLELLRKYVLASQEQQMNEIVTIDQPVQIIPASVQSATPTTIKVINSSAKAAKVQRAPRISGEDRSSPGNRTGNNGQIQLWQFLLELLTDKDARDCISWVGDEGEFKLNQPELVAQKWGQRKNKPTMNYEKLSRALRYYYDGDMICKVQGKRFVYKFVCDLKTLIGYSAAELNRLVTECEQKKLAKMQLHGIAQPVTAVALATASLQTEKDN
Method in brief: as §1

ERG = target: T4, ERG (Homo sapiens, UniProt P11308 1-479)
T4 sequence: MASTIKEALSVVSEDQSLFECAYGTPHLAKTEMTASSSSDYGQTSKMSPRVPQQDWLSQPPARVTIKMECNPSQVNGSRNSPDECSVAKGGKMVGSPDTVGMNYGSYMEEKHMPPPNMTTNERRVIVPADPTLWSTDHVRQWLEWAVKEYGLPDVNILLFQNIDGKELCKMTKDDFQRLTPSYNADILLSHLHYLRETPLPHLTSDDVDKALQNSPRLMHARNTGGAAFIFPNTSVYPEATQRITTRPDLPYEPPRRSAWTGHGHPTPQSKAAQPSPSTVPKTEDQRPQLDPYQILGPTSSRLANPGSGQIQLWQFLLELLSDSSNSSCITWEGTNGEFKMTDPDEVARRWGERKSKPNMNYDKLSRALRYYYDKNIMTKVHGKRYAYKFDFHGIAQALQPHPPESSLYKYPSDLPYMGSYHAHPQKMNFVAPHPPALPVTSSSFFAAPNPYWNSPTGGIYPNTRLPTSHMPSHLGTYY
Method in brief: as §1

ELF1 = ELF1 (Homo sapiens, UniProt P32519 1-619)
Chain of ELF1 (P32519 whole entry): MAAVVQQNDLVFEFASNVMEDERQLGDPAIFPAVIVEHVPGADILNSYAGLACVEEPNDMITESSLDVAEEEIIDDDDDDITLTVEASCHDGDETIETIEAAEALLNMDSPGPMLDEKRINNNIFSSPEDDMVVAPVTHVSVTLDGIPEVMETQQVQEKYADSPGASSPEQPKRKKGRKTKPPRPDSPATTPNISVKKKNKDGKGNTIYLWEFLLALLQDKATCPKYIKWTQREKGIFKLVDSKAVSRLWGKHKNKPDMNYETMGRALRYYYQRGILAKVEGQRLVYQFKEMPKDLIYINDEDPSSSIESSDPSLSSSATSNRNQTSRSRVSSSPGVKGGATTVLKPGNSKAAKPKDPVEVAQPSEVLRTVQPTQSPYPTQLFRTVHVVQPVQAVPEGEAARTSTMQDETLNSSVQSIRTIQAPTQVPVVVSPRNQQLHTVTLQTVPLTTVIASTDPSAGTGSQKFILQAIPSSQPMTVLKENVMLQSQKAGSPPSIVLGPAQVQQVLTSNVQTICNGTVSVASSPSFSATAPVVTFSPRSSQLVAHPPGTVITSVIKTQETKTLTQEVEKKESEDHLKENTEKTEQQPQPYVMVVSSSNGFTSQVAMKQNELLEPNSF
Method in brief: as §1

EHF = target: T5, EHF (Homo sapiens, UniProt Q9NZC4 1-300)
T5 sequence: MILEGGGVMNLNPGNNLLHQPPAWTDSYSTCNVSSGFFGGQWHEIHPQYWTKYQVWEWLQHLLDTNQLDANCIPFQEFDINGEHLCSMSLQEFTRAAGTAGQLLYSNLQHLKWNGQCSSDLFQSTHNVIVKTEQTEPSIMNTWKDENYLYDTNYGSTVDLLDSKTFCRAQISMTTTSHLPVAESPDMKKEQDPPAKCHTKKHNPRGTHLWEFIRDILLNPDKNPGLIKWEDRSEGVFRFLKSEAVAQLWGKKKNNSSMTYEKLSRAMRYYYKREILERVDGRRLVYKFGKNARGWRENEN
Method in brief: as §1

SPI1 = SPI1 (Homo sapiens, UniProt P17947 1-270)
Method in brief: as §1

SPIB = SPIB (Homo sapiens, UniProt Q01892 1-262)
Chain of SPIB (Q01892 whole entry): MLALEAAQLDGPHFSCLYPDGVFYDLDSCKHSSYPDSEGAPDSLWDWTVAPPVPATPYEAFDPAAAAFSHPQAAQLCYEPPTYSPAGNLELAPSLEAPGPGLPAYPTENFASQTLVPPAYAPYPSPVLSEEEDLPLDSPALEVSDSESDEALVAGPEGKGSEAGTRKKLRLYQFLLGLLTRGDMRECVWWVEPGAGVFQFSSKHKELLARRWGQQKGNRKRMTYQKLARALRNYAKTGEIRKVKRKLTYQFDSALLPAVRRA
Method in brief: as §1

ELK3 = target: T6, ELK3 (Homo sapiens, UniProt P41970 1-407)
T6 sequence: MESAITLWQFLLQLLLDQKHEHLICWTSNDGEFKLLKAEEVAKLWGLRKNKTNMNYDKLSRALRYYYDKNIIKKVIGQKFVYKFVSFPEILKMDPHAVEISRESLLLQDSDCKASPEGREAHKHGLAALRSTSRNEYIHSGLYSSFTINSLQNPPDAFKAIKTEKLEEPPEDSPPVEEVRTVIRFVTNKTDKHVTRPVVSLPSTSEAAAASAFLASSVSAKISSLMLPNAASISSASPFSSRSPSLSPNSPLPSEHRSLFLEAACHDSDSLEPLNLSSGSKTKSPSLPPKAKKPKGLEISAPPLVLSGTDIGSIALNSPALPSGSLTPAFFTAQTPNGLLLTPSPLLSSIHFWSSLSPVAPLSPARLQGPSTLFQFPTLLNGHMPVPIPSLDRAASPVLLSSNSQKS
Method in brief: as §1

| Sequence | binding signal (FLI1) | binding signal (ELK1) | binding signal (GABPA) | binding signal (ERG) | binding signal (ELF1) | binding signal (EHF) | binding signal (SPI1) | binding signal (SPIB) | binding signal (ELK3) |
| --- | --- | --- | --- | --- | --- | --- | --- | --- | --- |
| CCTCGA | 1.33 fold enrichment (6-mer frequency, TF over GST control) | 1.26 fold enrichment (6-mer frequency, TF over GST control) | 1.31 fold enrichment (6-mer frequency, TF over GST control) | 1.3 fold enrichment (6-mer frequency, TF over GST control) | 1.27 fold enrichment (6-mer frequency, TF over GST control) | 1.37 fold enrichment (6-mer frequency, TF over GST control) | 1.26 fold enrichment (6-mer frequency, TF over GST control) | 1.25 fold enrichment (6-mer frequency, TF over GST control) | 1.18 fold enrichment (6-mer frequency, TF over GST control) |
| ATGACG | 1.28 fold enrichment (6-mer frequency, TF over GST control) | 1.44 fold enrichment (6-mer frequency, TF over GST control) | 1.37 fold enrichment (6-mer frequency, TF over GST control) | 1.29 fold enrichment (6-mer frequency, TF over GST control) | 1.34 fold enrichment (6-mer frequency, TF over GST control) | 1.21 fold enrichment (6-mer frequency, TF over GST control) | 1.32 fold enrichment (6-mer frequency, TF over GST control) | 1.43 fold enrichment (6-mer frequency, TF over GST control) | 1.39 fold enrichment (6-mer frequency, TF over GST control) |
| AACTTA | 1.28 fold enrichment (6-mer frequency, TF over GST control) | 1.24 fold enrichment (6-mer frequency, TF over GST control) | 1.32 fold enrichment (6-mer frequency, TF over GST control) | 1.18 fold enrichment (6-mer frequency, TF over GST control) | 1.27 fold enrichment (6-mer frequency, TF over GST control) | 1.34 fold enrichment (6-mer frequency, TF over GST control) | 1.23 fold enrichment (6-mer frequency, TF over GST control) | 1.23 fold enrichment (6-mer frequency, TF over GST control) | 1.26 fold enrichment (6-mer frequency, TF over GST control) |
| AACTCC | 1.47 fold enrichment (6-mer frequency, TF over GST control) | 1.29 fold enrichment (6-mer frequency, TF over GST control) | 1.39 fold enrichment (6-mer frequency, TF over GST control) | 1.32 fold enrichment (6-mer frequency, TF over GST control) | 1.35 fold enrichment (6-mer frequency, TF over GST control) | 1.3 fold enrichment (6-mer frequency, TF over GST control) | 1.34 fold enrichment (6-mer frequency, TF over GST control) | 1.32 fold enrichment (6-mer frequency, TF over GST control) | 1.38 fold enrichment (6-mer frequency, TF over GST control) |
| AAGTAC | 1.52 fold enrichment (6-mer frequency, TF over GST control) | 1.74 fold enrichment (6-mer frequency, TF over GST control) | 1.44 fold enrichment (6-mer frequency, TF over GST control) | 1.53 fold enrichment (6-mer frequency, TF over GST control) | 1.49 fold enrichment (6-mer frequency, TF over GST control) | 1.59 fold enrichment (6-mer frequency, TF over GST control) | 1.62 fold enrichment (6-mer frequency, TF over GST control) | 1.57 fold enrichment (6-mer frequency, TF over GST control) | 1.73 fold enrichment (6-mer frequency, TF over GST control) |
| TTACAC | 1.28 fold enrichment (6-mer frequency, TF over GST control) | 1.26 fold enrichment (6-mer frequency, TF over GST control) | 1.18 fold enrichment (6-mer frequency, TF over GST control) | 1.27 fold enrichment (6-mer frequency, TF over GST control) | 1.3 fold enrichment (6-mer frequency, TF over GST control) | 1.39 fold enrichment (6-mer frequency, TF over GST control) | 1.13 fold enrichment (6-mer frequency, TF over GST control) | 1.21 fold enrichment (6-mer frequency, TF over GST control) | 1.31 fold enrichment (6-mer frequency, TF over GST control) |
